TLR9-MyD88 block = inhibitors of TLR9-MyD88 association in cells, primary screen, cell-based, CHO, BLA complementation, fluorescence | CCF4 FRET ratio | Toll-like receptor 9 (Homo sapiens) + Myeloid differentiation primary response protein … | inhibition, % at 4.98 µM | 0.21% of 340,000 active;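 active = inhibition above the mean over all tested compounds plus 3 SD, cut at about 21% in these data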;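 note: 0% = DMSO only wells and 100% = clavulanate BLA inhibitor control wells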
NOD2-RIPK2 inh = NOD2-RIPK2 binding disruptors in cells, primary screen, fluorescence, CHO cells, BLA complementation | 0.38% of 360,000 active | AID 624267, 2012 | CCF4 ratio | Receptor-interacting serine/threonine-protein kinase 2 (Homo sapiens), O43353 | inhibition, % at 4.98 µM; in the data active = inhibition above about 21%;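 note: 0% = vehicle only and 100% = reference blocker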
Target sequence (O43353 whole entry, looked up): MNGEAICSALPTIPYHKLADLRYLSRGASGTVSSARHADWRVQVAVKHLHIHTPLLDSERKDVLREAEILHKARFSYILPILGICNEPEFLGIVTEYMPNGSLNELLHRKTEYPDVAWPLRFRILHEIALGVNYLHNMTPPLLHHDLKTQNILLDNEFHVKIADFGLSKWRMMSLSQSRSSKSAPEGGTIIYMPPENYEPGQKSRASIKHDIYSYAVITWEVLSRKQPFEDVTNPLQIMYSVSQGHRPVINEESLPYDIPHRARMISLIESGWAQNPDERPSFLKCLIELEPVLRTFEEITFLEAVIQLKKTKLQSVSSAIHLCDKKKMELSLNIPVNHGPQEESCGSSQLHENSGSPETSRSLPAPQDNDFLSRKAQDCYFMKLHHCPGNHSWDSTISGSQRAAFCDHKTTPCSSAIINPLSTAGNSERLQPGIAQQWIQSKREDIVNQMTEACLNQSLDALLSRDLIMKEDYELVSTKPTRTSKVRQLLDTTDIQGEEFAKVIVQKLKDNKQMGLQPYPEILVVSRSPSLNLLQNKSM
B2AR ag = beta2AR agonists driving receptor internalization, primary screen, cell-based, FAP fluorogen, flow cytometry. Beta-2 adrenergic receptor (Homo sapiens), P07550. Am2.2-beta2AR cells. response, % (test concentration not listed). 0.43% of 340,000 active;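 active = response above a set limit, near 3 SD of response in nonfluorescent compounds, cut at about 42% in these data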
TLR4-MyD88 BLA = inhibitors of TLR4-MyD88 association in cells, primary screen, cell-based, HeLa CL3-4, BLA complementation, FRET ratio; inhibition, % at 8.4 µM; HeLa CL3-4 TLR4/MyD88 BLA complementation; 0.18% of 200,000 active; Toll-like receptor 4 (Homo sapiens) + Myeloid differentiation primary response protein …; in the data active = inhibition above about 25%;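 note: 0% = vehicle and 100% = reference inhibitor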
NTR1 ag = agonists of human NTR1, primary screen, imaging, U2OS cells, beta-arrestin-GFP, high content | Neurotensin receptor type 1 (Homo sapiens), P30989 | NTR1-U2OS beta-arrestin-GFP spot imaging, agonist mode | activation, % at 20 µM | 0.17% of 330,000 active | AID 493036, 2011;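 active = activation at or above 40% of the spot to cytoplasm intensity ratio, with at least 20 cells analyzed; inconclusive = wells under 20 cells, flagged as cytotoxic or low count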;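 note: 0% = DMSO without peptide and 100% = 100 nM NTR1 peptide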
Bfl-1 A1 inh = caspase 3/7 activation in MEF A1-2A-BIM cells, primary screen, A1 inhibitor project, cell-based, luminescence, HTS. Caspase-Glo 3/7 luminescence, 3 h; percent of clofoctol response, vehicle zero. caspase activation, % (no concentration beside the values). 0.066% of 330,000 active;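 active = over half of replicate activation scores above 10%, or exactly half above 10 with the replicate mean above 10; inconclusive = replicate mean below 10 yet half the replicates above 10; inactive = over half of replicates below 10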
NOD2 RIPK2 conf = NOD2-RIPK2 binding disruptors, retest, confirmation, fluorescence, CHO cells, BLA complementation, triplicate. shares compounds with NOD2-RIPK2 inh. CCF4 FRET. inhibition, % at 4.98 µM. 70% of 1,200 active;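 active = mean inhibition across replicates above a set limit taken from the earlier primary screen, cut at about 21% in these data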;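 note: 0% = DMSO-only wells and the high end = clavulanate BLA-blocked wells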
BLA counter = hits BLA reporter in NOD2-RIPK2 inhibitor counterscreen. shares compounds with NOD2-RIPK2 inh. CHO BLA reporter, CCF4 FRET ratio. inhibition, % at 4.98 µM. 57% of 1,200 active. AID 624371;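 active = mean inhibition above the low-control mean inhibition plus three low-control SD, cut at about 11% in these data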;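 note: 0% = DMSO only wells and 100% = clavulanate high control wells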
Active calls of the source: *; ? = inconclusive; · = not tested or not shown. This is a sample that favours compounds with a hit; in the whole collection about 0.97% have one here.

SMILES	TLR9-MyD88 block	NOD2-RIPK2 inh	B2AR ag	TLR4-MyD88 BLA	NTR1 ag	Bfl-1 A1 inh	NOD2 RIPK2 conf	BLA counter
COCCN1CCN(C(=O)c2ccc3nc(Cc4ccccc4F)oc3c2)CC1	-12	-1	-9	·	0	0	·	·
COc1ccc([C@H]2CC(=O)C=C(/C=C/Cc3ccccc3)C2)cc1	2	12	1	·	8	-1	·	·
Cc1noc(/C=C/NCc2cccnc2)c1S(=O)(=O)N(C)CC(=O)N1CCc2ccccc21	4	-6	-4	1	-1	0	·	·
CCn1c(NCc2cc(Cl)ccc2O)nc2ccccc21	-5	46*	-5	·	6	0	-1	-1
CCN(CC)S(=O)(=O)c1ccc(N/N=C/c2ccc(O)cc2)nc1	-8	40*	13	-6	0	0	2	3
CCc1ccc2c(c1)C1(NN=C(c3ccc(C)cc3)S1)C(=O)N2 (stereo not given)	19	25*	-6	12	1	0	5	7
CN1Cc2c(N3CCOCC3)nc3sc(C(=O)c4ccc(Br)cc4)c(N)c3c2CC1(C)C	·	24*	20	·	8	1	29*	30*
COc1ccc2c(c1)OC[C@H]1[C@H]2N2C(=O)c3ccc(C)cc3NC(=O)[C@@]2(C)[C@H]1c1ccccc1	-12	5	12	·	-3	0	·	·
O=C(Nc1cccc(-c2nc3cccnc3s2)c1)c1cccnc1Cl	0	3	37	·	3	0	·	·
O=C1C(=NO)C(c2ccccc2)Oc2ccccc21 (stereo not given)	12	28*	10	·	·	·	20	27*
CC1(C)Cc2c(c(-c3ccco3)nc3sc4c(NCCN5CCOCC5)ncnc4c23)CO1	6	-11	42	9	1	0	·	·
CCOC(=O)C1CCCN(CCC(=O)Nc2ccc(C)cc2)C1 (stereo not given)	-5	-4	-1	-4	-1	0	·	·
Cc1c(C(=O)N2CCCC2)oc2c1-c1[nH]ncc1CC2	0	21*	4	-9	2	0	4	0
COc1ccc2c3c(cccc13)C(=O)CC2	0	27*	10	·	·	0	2	5
Cc1cc(NC(=O)COC(=O)C2COc3ccccc3O2)no1 (stereo not given)	0	3	0	2	-1	1	·	·
O=C(c1ccccc1Cl)N(Cc1ccc(Br)cc1)N1C(=O)CCC1=O	-2	23*	-5	-10	2	1	0	-2
CCOC(=O)C1=C(CSc2nc3c(cc2C#N)CCC3)OC(N)=C(C#N)C1c1ccccc1 (stereo not given)	-56	-1	3	-5	-1	0	·	·
C=C(C)COc1ccc(-c2[nH]ncc2-c2ccccc2OC)c(O)c1	12	11	-3	10	6	1	·	·
COc1ccc(N=C2S/C(=C\c3ccc(Cl)c([N+](=O)[O-])c3)C(=O)N2CCN(C)C)cc1	11	44*	34	·	12	0	88*	-4
O=P(CCCCCCCCCP(=O)(c1ccccc1)c1ccccc1)(c1ccccc1)c1ccccc1	3	22*	18	0	28	1	16	3
COCCNC(=S)N/N=C/c1ccc(-c2ccc([N+](=O)[O-])cc2)o1	14	31*	4	·	35	0	44*	47*
Oc1cc(-c2ccncc2)cc2cccnc12	-1	-2	-4	·	4	1	·	·
COc1ccc(-c2nc(-c3ccncc3)no2)c(OC)c1	3	6	-6	·	0	-6	·	·
CC1=C(C)CS(=O)N(S(=O)(=O)c2ccc(Cl)cc2)C1 (stereo not given)	9	37*	-8	0	1	1	29*	3
CCOC(=O)C1=C(N)n2c(s/c(=C\c3cccs3)c2=O)=C(C(=O)OCC)C1c1cccs1 (stereo not given)	1	27*	8	-3	2	0	11	4
SMILES	TLR9-MyD88 block	NOD2-RIPK2 inh	B2AR ag	TLR4-MyD88 BLA	NTR1 ag	Bfl-1 A1 inh	NOD2 RIPK2 conf	BLA counter
C=C1C(=O)[C@]23C[C@H]1CCC2[C@@]1(C)C(C[C@@H]3O)[C@](C)(C(=O)OC)CC[C@@H]1O (stereo not given in full)	·	77*	·	·	·	·	67*	10
Cc1ccc(OCC(=O)Nc2ccc(S(=O)(=O)N3CCOCC3)cc2)c(C)c1	8	-1	2	·	-1	·	·	·
C#CCN(C[C@@H]1[C@@H](OC(=O)NCc2ccccc2F)[C@@H](OC(=O)NCc2ccccc2F)Cn2c(=O)ccc(=O)n21)S(=O)(=O)c1ccc(C)cc1	-2	23*	·	·	·	·	21*	-3
COc1ccc(Cl)cc1NC(=O)Cc1c(F)cccc1Cl	3	22*	1	-25	6	0	3	1
CC1OC(C)(C)OC1C1CNc2nc(NC(=O)C(C)(C)C)[nH]c(=O)c2N1C(=O)c1cccnc1 (stereo not given)	0	-9	-3	11	1	-1	·	·
CCN1c2ccccc2S(=O)(=O)c2ccccc21	-6	-3	-3	·	0	2	·	·
Clc1nc(Cl)c2ncn(-c3ccccc3)c2n1	5	22*	17	·	·	·	41*	11*
Nc1nc2ncccn2c1-c1ccc(F)c(F)c1	·	28*	·	·	·	·	19	20*
CCOC(=O)c1sc2nc(-c3ccccc3)ccc2c1N	12	23*	9	15	2	-6	48*	59*
O=C1/C(=C\c2ccc(Cl)c(Cl)c2)CN(C(=O)CCN2CCOCC2)C/C1=C/c1ccc(Cl)c(Cl)c1	-7	39*	52*	·	·	·	76*	5
COc1ccc(OC)c2sc(N(CCN(C)C)C(=O)/C=C/c3cccs3)nc12	-13	21*	19	·	16	0	38*	8
Cc1c(-c2ccc(OCCN3CCCCC3)cc2)c(=O)oc2ccc3ccccc3c12	5	0	·	·	·	·	·	·
CC(=O)NC(CCS(C)(=O)=O)C(=O)Nc1ccccc1C (stereo not given)	-3	1	3	12	-1	-1	·	·
COc1ccc(C(C)=O)cc1CC(=O)Nc1ccc2c(c1)CCC2	-1	-7	14	·	2	2	·	·
O=C1/C(=C/c2cccnc2)Oc2cc(OS(=O)(=O)c3ccc(Cl)cc3)ccc21	-5	6	14	6	20	0	·	·
